In PubChem BioAssay (NCATS) one finds Potency, outcome and max response data, which are given here for five compounds.

Experiment [1] relates to Zika virus NS2B-NS3 protease (linked construct). Nature of the experiment: Primary screen NINDS Rhodamine qHTS for Zika virus inhibitors (AID 1347160). Further: nearly all actives have a fitted effect of over 55% in size. Summed up: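 Rhodamine110-peptide cleavage (1.5 µM substrate) by 25 nM linked NS2B-NS3 enzyme at pH 8.0 (Tris, Tween 20), after 15 min RT preincubation with compounds; 15-min fluorescence change normalized to controls and Hill-fitted.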
On the technique in general: Quantitative high-throughput screening tests each substance at several concentrations.

Experiment [2] concerns the target Calcium and integrin-binding protein 1 (Homo sapiens) (UniProt Q99828). The experiment can be described thus: Primary qHTS for Identification of Calcium Integrin Binding Protein 1 (CIB1) Competitor (AID 1508620).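 Further: GST tagged CIB1 binding a fluorescein labelled alphaIIb integrin peptide tracer; top concentration of the series differs between compounds; on the % scale 0 is the no-effect control and ±100 the full control effect.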 Summed up: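 Fluorescence polarization competition: CIB1-GST (1 uM final) preincubated with compound 15 min at room temperature, then FITC-labeled alphaIIb peptide (100 nM final) added for another 15 min. Polarization read at Ex 480/Em 540.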

For experiment [3], the target named is Glutathione peroxidase 1 (Homo sapiens) (UniProt P07203). The experiment can be described thus: Primary qHTS Assay for Inhibitors of Recombinant Selenoprotein Glutathione Peroxidase 1 (GPX1) (AID 1845191). Further: on the % scale 0 is the no-effect control and ±100 the full control effect; nearly all actives have a fitted effect of over 65% in size. The method, boiled down:
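GPX1 10 nM, GR 100 nM, GSH 1 mM, NADPH 0.5 mM, CHP 0.5 mM (final). 30-min cpd preincubation, RT. Ex340/Em450 read t=0, t=15 min.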

Experiment [4] deals with Phospholipid hydroperoxide glutathione peroxidase GPX4 (Homo sapiens) (UniProt P36969). The experiment can be described thus: Primary qHTS Assay for Inhibitors of Recombinant Selenoprotein Glutathione Peroxidase 4 (GPX4) (AID 1845192). Further: on the % scale 0 is the no-effect control and ±100 the full control effect; nearly all actives have a fitted effect of over 65% in size. The method, boiled down: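 qHTS, GR-coupled: GPX4 200 nM + cpd 30 min RT → GSH 1 mM, NADPH 0.5 mM, GR 100 nM → CHP 0.5 mM start; fluor 340/450 at t0 and t15 min; no-enzyme wells as control.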
Phospholipid hydroperoxide glutathione peroxidase GPX4 (Homo sapiens), sequence (P36969 whole entry, looked up): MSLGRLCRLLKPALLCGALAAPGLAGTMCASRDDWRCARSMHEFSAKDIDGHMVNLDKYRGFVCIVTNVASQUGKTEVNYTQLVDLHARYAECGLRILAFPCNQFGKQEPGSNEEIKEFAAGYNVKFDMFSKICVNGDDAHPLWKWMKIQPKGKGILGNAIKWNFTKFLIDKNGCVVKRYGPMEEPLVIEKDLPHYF

The target in experiment [5] is Luciferin 4-monooxygenase (Photinus pyralis) (UniProt P08659). Nature of the experiment: Primary firefly luciferase (FLuc) qHTS assay for identification of artifact compounds. (AID 1845220). Further: nearly all actives have a fitted effect of over 60% in size. The note with it: outcome: dose series up to 54.1 µM unless noted. The method, boiled down:
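In this counter-screen for luciferase artifacts, test compounds met substrate (10 uM each luciferin and ATP) before 10 nM enzyme started the reaction. Light output was measured 5 min later.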

Experiment [6] is described as follows: Primary fluorescence-based thiol-reactive (MSTI) qHTS assay for identification of artifact compounds. (AID 1845221).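 Further: thiol-reactive compounds lower the probe fluorescence signal; nearly all actives have a fitted effect of over 65% in size.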 Summed up:
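Reactivity toward the thiol probe MSTI (4 uM) is scored by fluorescence at Ex/Em 525/598 nm after 1 h at room temperature. Acetyl-MSTI and MSTI define the activity scale.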

Experiment [7] deals with Nanoluciferase (engineered Oplophorus gracilirostris luciferase). Nature of the experiment: Primary Nanoluciferase (NLuc) qHTS assay for identification of artifact compounds. (AID 1845222).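 Further: NLuc secreted into diluted conditioned medium of S16 cells.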 Summed up:
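Using secreted nanoluciferase in S16 culture medium (0.22 um filtered, 1:55 dilution), compounds were preincubated 15 min at RT. Signal was generated with Nano-Glo reagent (1:100) over 5 min.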

A short description of experiment [8]: Primary redox qHTS assay for identification of artifact compounds. (AID 1845223).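 Further: 0% = DMSO and 100% = reference compound.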 The method, boiled down: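 Redox-cycling detection via DTT (250 uM final) oxidation coupled to Amplex Red (25 uM)/HRP (250 mU/mL) in HBSS. 15 min preincubation plus 30 min after DTT, room temperature. Ex/Em 525/598 nm; 4-parameter Hill fit against DMSO and 10 uM DA3003.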
Experiment [9] deals with HaCat. Nature of the experiment: Cytotoxic Profiling of Annotated Libraries Using Quantitative High-Throughput Screening (AID 1296008). Further: nearly all actives have a fitted effect of over 60% in size. On max response: on the % scale 0 is the no-effect control and ±100 the full control effect. The note with it: Five cell lines viability, CellTiter-Glo ATP luminescence, 48-72 h; max response: stronger effect = lower value. Summed up: (§1)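 Compounds were pin-transferred onto cells and incubated 48 or 72 hr at 37 degree Celsius, 95% humidity. CellTiter-Glo was added, plates sat 10 min at room temperature, then ATP-coupled luminescence was imaged as the viability read-out.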

The subject of experiment [10] is NIH3T3. Described as above. Particulars: Five cell lines viability, CellTiter-Glo ATP luminescence, 48-72 h; max response: stronger effect = lower value. The method, boiled down:
as §1
(Cellular ATP, detected with luciferase, serves as a proxy for viable cell number.)

The test system of experiment [11] is C33A. The experiment can be described thus: Primary qHTS to identify gynecologic anti-cancer compounds using libraries of approved drugs and bioactive compounds (AID 1345084). Further: nearly all actives have a fitted effect of over 55% in size. Further: potency means the concentration at half of the fitted maximal effect. The note with it: Gynecologic cancer cell panel viability, ATPlite luminescence, 48 h; series mostly up to 57.5 µM. The method, boiled down:
(§2)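 Measured: luminescence after ATPlite addition (15 min, RT). Exposure: 48 h, 37 C, 5% CO2.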

The subject of experiment [12] is CAOV3. Described as above. Particulars: Gynecologic cancer cell panel viability, ATPlite luminescence, 48 h; series mostly up to 57.5 µM. The method, boiled down:
as §2

In experiment [13] the test system is CASKI. The experiment is described as above. The note with it: Gynecologic cancer cell panel viability, ATPlite luminescence, 48 h; series mostly up to 57.5 µM. The method, boiled down:
as §2

The test system of experiment [14] is Es-2. Described as above. Particulars: Gynecologic cancer cell panel viability, ATPlite luminescence, 48 h; series mostly up to 57.5 µM. The method, boiled down: as §2
Experiment [15] deals with Hek293T. Described as above. The note with it: Gynecologic cancer cell panel viability, ATPlite luminescence, 48 h, control line for the selectivity index; series mostly up to 57.5 µM. Summed up:
as §2

Experiment [16] has as its system JEG-3. The description is as above. The note with it: Gynecologic cancer cell panel viability, ATPlite luminescence, 48 h; series mostly up to 57.5 µM. Summed up:
as §2

The subject of experiment [17] is OV90. The description is as above. The note with it: Gynecologic cancer cell panel viability, ATPlite luminescence, 48 h; series mostly up to 57.5 µM. The method, boiled down: as §2
The subject of experiment [18] is PA-1. Described as above. Particulars: Gynecologic cancer cell panel viability, ATPlite luminescence, 48 h; series mostly up to 57.5 µM. Summed up: as §2
In experiment [19] the test system is Tov-21-G. The experiment is described as above. Particulars: Gynecologic cancer cell panel viability, ATPlite luminescence, 48 h; series mostly up to 57.5 µM. Summed up:
as §2

The test system of experiment [20] is Tov112D. Described as above. Particulars: Gynecologic cancer cell panel viability, ATPlite luminescence, 48 h; series mostly up to 57.5 µM. Summed up:
as §2

A number with no mark means an inactive call. Inconclusive results are not listed. Active and inactive are the calls of the source. The call rests on the fitted dose curve; in most records, active means well fitted curve in the direction sought with a large enough effect; inconclusive means small, poorly fitted or top-dose-only effect, or another doubt; inactive means no such curve, though single readings can be large; an effect the other way counts as inactive or inconclusive.

Calcium and integrin-binding protein 1 (Homo sapiens), sequence (Q99828 whole entry, looked up): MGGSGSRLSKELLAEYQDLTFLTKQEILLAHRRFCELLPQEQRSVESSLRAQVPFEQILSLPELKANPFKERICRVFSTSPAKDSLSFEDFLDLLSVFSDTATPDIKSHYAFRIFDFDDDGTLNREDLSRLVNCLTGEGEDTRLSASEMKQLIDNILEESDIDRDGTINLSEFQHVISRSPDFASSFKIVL
Glutathione peroxidase 1 (Homo sapiens), sequence (P07203 whole entry, looked up): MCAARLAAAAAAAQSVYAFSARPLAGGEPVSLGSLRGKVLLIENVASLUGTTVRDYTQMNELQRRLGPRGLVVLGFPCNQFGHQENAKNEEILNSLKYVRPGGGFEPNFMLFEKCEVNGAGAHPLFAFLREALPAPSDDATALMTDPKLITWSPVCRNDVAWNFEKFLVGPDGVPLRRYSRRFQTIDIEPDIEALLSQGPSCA

For `CC(O)(c1ccccc1)C(Cc1ccc(Cl)cc1)n1cncn1` (centres undefined), the Potency entry in [1], in [2], in experiment [3], in experiment [4], in experiment [6] and in experiment [7] was “inactive” in each case. Moreover, the Potency entry in [8], in [11], in experiment [12], in experiment [13], in [14] and in experiment [15] was “inactive” each time. The Potency entry in [16], in [17], in [18], in [19] and in [20] was “inactive” throughout. Besides, the result in [5] and in [9] was inactive. Further, the max response in experiment [10] was 1.55%.
For the compound `O=S(=O)(c1ccccc1F)N1CCOc2c(N3CCNCC3)cccc21`, the Potency entry in [1], in experiment [2], in experiment [4], in experiment [6], in [7] and in experiment [8] was “inactive” each time. Moreover, the Potency result in experiment [11], in experiment [13], in experiment [14], in experiment [15], in experiment [16] and in [17] was “inactive” in each case. In addition, the Potency entry in experiment [18], in experiment [19] and in [20] was “inactive” each time. The outcome in experiment [5] and in [9] was inactive. In experiment [10], the max response was 2.22%.
`C=C1CC[C@H]2[C@@H](/C=C(\C)C(=O)[C@@]3(OC(C)=O)C[C@H](C)[C@H](OC(=O)c4ccccc4)[C@@H]3[C@H]1OC(C)=O)C2(C)C`: the Potency entry in experiment [1], in experiment [2], in experiment [3], in [4], in [6] and in experiment [7] was “inactive” each time. For the same compound, the Potency entry in experiment [8], in experiment [11], in [12], in experiment [13], in experiment [14] and in experiment [15] was “inactive” each time. For the same compound, the Potency entry in experiment [16], in [17], in experiment [18], in [19] and in [20] was “inactive” in each case. In experiment [5], the call was inactive. The max response was -1.11% in experiment [9] and -4.22% in experiment [10].
On to `C#CC1(O)CCC2C3CCC4=CC(=O)CCC4=C3C=CC21C` (centres undefined), for which the Potency entry in [1], in [2], in experiment [3], in experiment [6], in [7] and in [8] was “inactive” each time. In addition, the Potency entry in experiment [11], in experiment [12], in experiment [13], in [14], in experiment [15] and in [16] was “inactive” throughout. Moreover, the Potency entry in [17], in [19] and in [20] was “inactive” in each case. For the same compound, the result in [5] and in [9] was inactive. Also, in experiment [18], the Potency was 11.2 µM (active).
Regarding `C[C@]12CC[C@@H](O)C[C@@H]1CC[C@@H]1[C@@H]2CC[C@]2(C)C(=O)[C@@H](Br)C[C@@H]12`, the Potency entry in experiment [1], in [2], in experiment [3], in experiment [4], in experiment [7] and in [8] was “inactive” each time. In addition, the Potency result in experiment [11], in experiment [12], in experiment [13], in [14], in experiment [15] and in experiment [16] was “inactive” throughout. Also, the Potency result in experiment [17], in [18], in experiment [19] and in experiment [20] was “inactive” in each case. In addition, the compound was called inactive in experiment [5] and in experiment [9].
